Screening data (PubChem BioAssay)
TTR transcr act: activators of transthyretin transcription. SH-SY5Y TTR promoter Gaussia luciferase, luminescence; 100% = recombinant luciferase protein wells. activation, % at 16.7 µM. hit rate 1.3% among 92,000;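 active = activation above the mean of all tested compounds plus 3 SD, cut at about 9.5% in these data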;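 also: cells exposed to compounds for one day before reading; 0% = median of all test compound wells on the plate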
TTR inh HuH7: decreases TTR transcription in HuH7 cells in activator counter-screen; inhibition, % at 16.7 µM; shares compounds with TTR transcr act; HuH7 TTR promoter-Gaussia luciferase reporter, luminescence; hit rate 4% among 1,100;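 active = average inhibition above the solvent-only control wells' mean plus 3 SD, cut at about 15% in these data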;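 also: 0% = cells with DMSO only and 100% = cells with inhibitor control FD; inhibitors lower well luminescence so higher value means more inhibition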
TTR act confirm: human TTR transcription activation, confirmation; 1,100 tested, under 10 active; activation, % at 16.7 µM; SHSY5Y TTR promoter Gaussia luciferase, luminescence; 100% = purified Lucia enzyme wells, no cells; AID 1117280; shares compounds with TTR transcr act;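 active = mean activation above a set limit taken from the earlier primary screen, cut at about 11% in these data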;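 also: 0% = DMSO-treated cells and 100% = recombinant Lucia luciferase without cells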
* = called active by the depositor. Many of the other results were omitted from the sample, so hits are more common in it than they were.

SMILES	TTR transcr act	others
Cc1cc(C)nc(NC(=S)N2CCN(c3ncc(C(F)(F)F)cc3Cl)CC2)c1	1.5
CCn1c(=O)cc(SCC(=O)N2CCN(Cc3ccc4c(c3)OCO4)CC2)c2ccccc21	1.3
Cc1ccc(Cc2c(-c3cccc(Cl)c3)nc3cc(C)c(Br)c(C)n23)cc1	0.5
CN(/N=C/c1ccc([N+](=O)[O-])o1)c1ccccc1	-2.2
CCOc1ccc(-n2c(SCC(N)=O)nc3c([nH]c4ccccc43)c2=O)cc1	12*
COc1ccc(Cn2ccc3ccc(-c4ccc5ccn(Cc6ccc(C#N)cc6)c5c4)cc32)cc1	4.5
O=C1C=C(c2cccc(CO)c2)C[C@@H](c2ccc3c(c2)OCO3)C1	-1.6
CN(CCc1ccccc1)C(=O)c1cccc(NC(=O)Cc2cccc(NC(=O)C3CCN(C(=O)c4ccccc4)CC3)c2)c1	9.9*	TTR inh HuH7=-6.5;TTR act confirm=0.3
O=C(O)CCCCN1C(=O)C=CC1=O	-0.3
CC(C)NC(=O)CSc1nc(N)c(NC(=O)c2ccccc2F)c(=O)[nH]1	1.2
O=C(Cc1cc(=O)[nH][nH]1)N/N=C/c1c(Cl)cccc1Cl	-1.1
COC(=O)CC1C(=O)NCCN1C(=S)Nc1cccc(C)c1 (configuration not stated)	1.6
Cc1ccc(F)cc1C(=O)N1CCCC(c2cc(C(=O)Nc3ccccc3)no2)C1 (configuration not stated)	-4.1
COc1cccc(OC(=O)c2ccccc2)c1OC(=O)c1ccccc1	-1.6
Cc1ccc(N(C(C)C(=O)O)S(=O)(=O)c2c(C)[nH]c(=O)[nH]c2=O)cc1 (configuration not stated)	10.2*	TTR inh HuH7=-13.1;TTR act confirm=0.1
COc1cc(NC(=O)c2cc(C)on2)cc(C(=O)Nc2cccc(C(F)(F)F)c2)c1	-0.6
O=C(Nc1ccccc1)N(CCCN1CCOCC1)Cc1cc2cc3c(cc2[nH]c1=O)OCCO3	-0.5
CN(C)C(CNC(=O)Cc1cccc(C(F)(F)F)c1)c1ccccc1 (configuration not stated)	14.8*	TTR inh HuH7=-11.8;TTR act confirm=0.4
CC(=O)c1ccc(CC2SC(N)=NC2=O)cc1 (configuration not stated)	2.5
COc1ccccc1CC(NC(C)=O)C(=O)NC1CCN(C(=O)c2ccc([N+](=O)[O-])cc2)CC1 (configuration not stated)	12.5*	TTR inh HuH7=-7.9;TTR act confirm=-0.4
CC(=O)c1c(C)nc(C)nc1NC(=O)Cc1ccccc1	1.4
CCCNC(=O)N1CCN(S(=O)(=O)c2ccc3c(c2)OCCO3)CC1	2.7
CC(NC(=O)CSc1cccc(C(F)(F)F)c1)c1ccccc1 (configuration not stated)	-0.9
O=C(Nc1ccc2oc(-c3ccncc3)nc2c1)c1ccc2c(c1)OCCO2	-1.1
CCOC(=O)c1cnc2cc(-c3ccc(Br)cc3)nn2c1C	1.8
SMILES	TTR transcr act	others
Cc1cc2nc(-c3ccc(F)cc3)c(Cc3ccccc3)n2c(C)c1Br	0.0
CC1CCN(c2c(NCC3CCC(C(=O)NCCc4ccccc4)CC3)c(=O)c2=O)CC1 (configuration not stated)	8.9
Cc1cc(C)cc(OC(C)C(=O)NCCCn2ccnc2)c1 (configuration not stated)	1.1
COC[C@H]1CCCN1c1ccc2c(c1)O[C@@H]1CCN(C1)S2(=O)=O	0.8
CCc1ccccc1NC(=O)NNC(=O)CCc1ccc(OC)cc1	12.9*	TTR inh HuH7=-24.9;TTR act confirm=2.0
O=C(NC1CCCCC1)O[C@H]1CC[C@@]23CCCN2C(=O)CCC[C@H]3C1	0.1
CCOC(=O)CNC(=O)c1cccnc1Oc1ccc(Cl)cc1	2.6
CC(C)NC(=O)c1cc2n(n1)C(C(F)(F)F)CC(c1ccco1)N2 (configuration not stated)	0.4
C=CCN(C(=O)[C@@H](C)[C@@H](O)c1ccc(C(C)=O)cc1)c1ccccc1	4.1
O=C(Nc1ccc(Cl)cc1)c1nc[nH]c1C(=O)NCCCCNC(=O)c1[nH]cnc1C(=O)Nc1ccc(Cl)cc1	-3.3
O=Cc1cc(CCC(=O)O)ccc1O	11.1*	TTR inh HuH7=-2.5;TTR act confirm=0.3
c1csc(CNc2nc(NCC3CCCCC3)c3sccc3n2)c1	-0.7
C[C@@H](O[Si](c1ccccc1)(c1ccccc1)C(C)(C)C)[C@@H]1NC(=O)[C@@H]2C[C@]3(Br)c4ccccc4N(S(=O)(=O)c4ccccc4)[C@@H]3N2C1=O	3.1
CCOc1ccc(-c2cc(C(C)=O)c3n(c2=O)CCC3)cc1	0.3
COC(=O)C1CN(S(=O)(=O)c2cc(OC)ccc2OC)CCS1 (configuration not stated)	0.0
COC(=O)C1=CCCCC(O)=C1C(=O)OC	0.0
CC(OC(=O)COc1ccccc1)C(=O)NC1CCCC1 (configuration not stated)	-0.7
CCC(C)CCN1C(N(C)C)=NC[C@@H]1CC(C)C (some centres not stated)	12.3*	TTR inh HuH7=-3.2;TTR act confirm=-0.8
FC(F)(F)c1ccccc1Cn1ccc2ccc(-c3ccc4ccn(Cc5ccccc5C(F)(F)F)c4c3)cc21	18.2*	TTR inh HuH7=-6.1;TTR act confirm=-0.4
CCN1C[C@@H]2[C@@H]3C(=O)N(C)C(=O)[C@@H]3[C@](CC)(C1=O)N2C(=O)c1ccc(C(C)(C)C)cc1	1.0
Cc1ccc2c(N)c(C#N)sc2n1	27*
COP(=O)(O)CCOCCC(CC(C)C)NC(=O)OCc1ccccc1 (configuration not stated)	1.3
O=S(=O)(c1cc(Cl)ccc1Cl)N1CCC2(CC1)OCCO2	11.8*	TTR inh HuH7=-5.6;TTR act confirm=-0.6
O=S(=O)(CC1NCCc2ccccc21)NCc1ccc(F)cc1 (configuration not stated)	1.0
Cc1ccc(NC(=O)OC2CC3CC2[C@H]2CCCCN2[C@H]3C)cc1 (some centres not stated)	0.4
SMILES	TTR transcr act	others
O=C(NNC(=O)C(c1ccccc1)c1ccccc1)c1ccccc1O	-0.4
CN1CCN(c2ccc(Cl)cc2NC(=O)/C=C/c2cccc(F)c2)CC1	-0.6
CC(C(=O)OCC(=O)NC1CCCC1)N1C(=O)c2ccccc2C1=O (configuration not stated)	1.0
COc1ccc(C(CNC(=O)c2ccco2)N2CCCCC2)cc1 (configuration not stated)	0.5
C=CCN1C(=O)[C@@H](CC(=O)N2CCCC2)[C@]2(C(=O)OC)CCCCC=C12	1.8
CCc1ccc(N2C(=O)C3CCCN3C2=S)cc1 (configuration not stated)	-1.3
C[C@]12C(=O)N(c3cccc(F)c3)C(=O)N1[C@H]1c3ccccc3OC[C@@H]1[C@H]2c1ccccc1	-1.8
O=C(CSc1nc2ccccc2o1)NCC1CCCO1 (configuration not stated)	-0.2
O=C(NCCCc1ccccc1)OC1CC2CC1[C@H]1CCCCN1C2 (some centres not stated)	0.7
C[C@H]1[C@@H](OC(=O)Nc2ccc(Br)cc2)CC[C@@]23CCCN2C(=O)CCC[C@@H]13	3.0
